Consider 25 compounds from PubChem BioAssay (NCATS).

Inconclusive results are not listed. Activity calls are given as the source filed them. The call rests on the fitted dose curve; in most records, active means well fitted curve in the direction sought with a large enough effect; inconclusive means small, poorly fitted or top-dose-only effect, or another doubt; inactive means no such curve, though single readings can be large; an effect the other way counts as inactive or inconclusive.

Test [1] can be described thus: qHTS assay for measurement of the activity of small molecule inhibitors on Zika virus induced Caspase-3 activity in human astrocytoma cells (AID 1224859). The method in brief: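 Percent inhibition of virus-induced caspase-3/7 signal is calculated against uninfected and ZIKV-infected control cells. Cells are SNB-19, infected at 2 FFU/cell for 6 h after 1 h compound exposure.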
(In general: Quantitative high-throughput screening tests each substance at several concentrations.)

Test [2] can be described thus: qHTS assay to identify small molecule inhibitors of chordoma cells - UCH-1 (AID 1259355). Further: nearly all actives have a fitted effect of over 55% in size. The procedure, abridged: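 800 cells/well, overnight attach; compounds pinned at 15 concs, then auranofin/camptothecin/doxorubicin/rubitecan/topotecan combo added; 48hr 37 C, 5% CO2; CellTiter-Glo, 30min RT, luminescence.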
The nature of test [3]: qHTS assay to identify small molecule inhibitors of chordoma cells - UCH-2 (AID 1259356). Further: series mostly up to about 46 µM.
A short description of test [4]: NS1 protein of Zika virus - qHTS assay to identify small molecule inhibitors in human HEK 293 cells (AID 1347053). Further: series mostly up to about 46 µM; nearly all actives have a fitted effect of over 55% in size. The method in brief:
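Read-out is a two-antibody TR-FRET for ZIKV NS1, normalized between uninfected cells and infected cells. Compound added 1 h before MR766 infection at MOI 0.5; human HEK 293 cells incubated 24 h, 37 C.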

Test [5] is described as follows: qHTS of pediatric cancer cell lines to identify multiple opportunities for drug repurposing: Primary screen for TC32 cells (AID 1347089). Further: nearly all actives have a fitted effect of over 60% in size. Further: potency means the concentration at half of the fitted maximal effect. The method in brief: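 Luminescent CellTiter-Glo read-out of metabolically active TC32 cells after 48 h compound exposure. Primary: MIPE 11-point, 0.78 nM–46 µM; NPC 8-point, 0.59 nM–46 µM. Confirmatory: 11-point dilutions.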
Test [6] in a line: qHTS of pediatric cancer cell lines to identify multiple opportunities for drug repurposing: Primary screen for DAOY cells (AID 1347090). Further: nearly all actives have a fitted effect of over 55% in size. Further: potency means the concentration at half of the fitted maximal effect. The procedure, abridged: (§1)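 Cell viability, CellTiter-Glo luminescence; 500-1,000 cells/well, 8- or 11-point titration, 48 h compound exposure at 37 degrees C, 5% CO2. Controls: DMSO neutral, bortezomib 2.3 µM final as positive.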
Test [7] is described as follows: qHTS of pediatric cancer cell lines to identify multiple opportunities for drug repurposing: Primary screen for SJ-GBM2 cells (AID 1347091). Further: potency means the concentration at half of the fitted maximal effect. The procedure, abridged: as §1
The nature of test [8]: qHTS of pediatric cancer cell lines to identify multiple opportunities for drug repurposing: Primary screen for NB-EBc1 cells (AID 1347095). Further: potency means the concentration at half of the fitted maximal effect. The procedure, abridged:
(§2)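 Phenotypic viability qHTS, 48 h compound exposure, CellTiter-Glo luminescence read-out; multi-concentration dosing so that potency and efficacy derive directly from the primary screen's curves.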

The nature of test [9]: qHTS of pediatric cancer cell lines to identify multiple opportunities for drug repurposing: Primary screen for BT-37 cells (AID 1347094). Further: potency means the concentration at half of the fitted maximal effect. The procedure, abridged:
as §2

Test [10] can be described thus: qHTS of pediatric cancer cell lines to identify multiple opportunities for drug repurposing: Primary screen for A673 cells (AID 1347092). Further: nearly all actives have a fitted effect of over 45% in size. Further: potency means the concentration at half of the fitted maximal effect. The procedure, abridged: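 A673 cells (500-1,000 cells/well in growth media) were pre-incubated 5 h at 37 degrees C, then exposed to compounds for 48 h. Viability was read as CellTiter-Glo luminescence; concentration-response curves came directly from the primary screen.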

Test [11] is described as follows: qHTS of pediatric cancer cell lines to identify multiple opportunities for drug repurposing: Primary screen for SK-N-MC cells (AID 1347093). Further: potency means the concentration at half of the fitted maximal effect. The method in brief: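 Metabolically active cells were quantified by ATP-dependent luminescence (CellTiter-Glo, 15 min at room temperature) following 48 h treatment. Cells had been plated at 500-1,000 per well and settled for 5 h beforehand.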

Test [12] in a line: P-glycoprotein substrates identified in KB-8-5-11 adenocarcinoma cell line, qHTS therapeutic library screen (AID 1346987). Further: nearly all actives have a fitted effect of over 65% in size. Further: potency means the concentration at half of the fitted maximal effect. The method in brief: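 Compounds are pinned in dose-response onto KB-8-5-11 cells (500 cells/well, colchicine-free medium) and left 72 h at 37 degree C. CellTiter-Glo luminescence then yields AC50 values.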

`CCOC(=O)c1c(N)sc2c1CCN(Cc1ccccc1)C2`: the call in test [1] was inactive. The Potency result in [2], in test [3], in test [4], in [5], in [6] and in test [7] was “inactive” each time. Besides, the Potency result in [8] is “inactive”.

Consider `CCCCCN=C(N)N/N=C/c1c[nH]c2ccc(OC)cc12`, for which the compound was classed as inactive in test [1]. The Potency entry in [2] and in [3] was “inactive” in each case. The Potency in [9] is 24.6 µM (active).

With `O=C1c2cccc3c2[C@H](CCC3)CN1[C@@H]1CN2CCC1CC2`, the compound was classed as inactive in test [1]. The Potency result in test [2], in test [3], in test [5], in test [6], in [10] and in test [8] was “inactive” in each case.

On to `C#C[C@]1(O)CC[C@H]2[C@@H]3CCc4cc(OC)ccc4[C@H]3CC[C@@]21C`, for which the compound was called inactive in [1]. Moreover, the Potency result in test [2], in test [3], in test [4], in [5], in test [6] and in test [10] was “inactive” throughout. The Potency result in test [11], in test [9] and in test [8] was “inactive” each time.

On to `Oc1ccc(Cl)cc1Cc1cc(Cl)ccc1O`, for which the outcome in test [1] was inactive. Moreover, the Potency entry in test [2], in test [3] and in [4] was “inactive” in each case. Moreover, the Potency in [6] is 21.1 µM (active); in [9] it was 19.5 µM (active).

On to `O=[N+]([O-])c1ccc(/C=N\O)o1`, for which the call in test [1] was inactive. In addition, the Potency entry in test [2], in [3], in [4], in test [5], in [6] and in test [7] was “inactive” in each case. In addition, the Potency entry in [9] and in test [8] was “inactive” throughout.

On to `O=c1[nH]c(=O)n([C@H]2C[C@H](O)[C@@H](CO)O2)cc1F`, for which, in test [1], the result was inactive. Further, the Potency entry in [2], in test [3] and in [4] was “inactive” throughout. Further, the Potency in [5] is 0.264 µM (active); in test [10] it was 0.841 µM (active); in test [8] it was 2.37 µM (active).

Take `CC(C(=O)O)c1cccc(Oc2ccccc2)c1` (stereo not given): the result in test [1] was inactive. Besides, the Potency entry in test [2], in test [3], in test [4], in test [5], in test [6] and in test [7] was “inactive” in each case. Moreover, in [8], the Potency result was “inactive”.

For the compound `Cc1cn([C@H]2C[C@H](F)[C@@H](CO)O2)c(=O)[nH]c1=O`, the outcome in [1] was inactive. Moreover, the Potency result in [3], in [12], in [4], in [5], in test [6] and in test [7] was “inactive” each time. Also, the Potency entry in test [10] was “inactive”.

Take `O=C1[C@H](CC[C@H](O)c2ccc(F)cc2)[C@@H](c2ccc(O)cc2)N1c1ccc(F)cc1`: the call in test [1] was inactive. The Potency entry in [2], in test [3], in test [4], in [5], in test [6] and in [10] was “inactive” in each case. In addition, the Potency entry in test [9] and in test [8] was “inactive” in each case.

In the case of `CCCN(CCc1cccs1)[C@H]1CCc2c(O)cccc2C1`, the outcome in test [1] was inactive. In addition, the Potency result in [2], in test [3], in test [4], in test [5], in [6] and in test [7] was “inactive” each time. The Potency result in [8] was “inactive”.

For the compound `O=C(N/N=C/c1ccc([N+](=O)[O-])o1)c1ccc(O)cc1`, in test [1], the compound was called inactive. Further, the Potency entry in test [2], in [3], in [4] and in test [7] was “inactive” in each case.

As for `CCCCCCCCCCCCCCC[C@H](O)[C@@H](N)CO`, the compound was called inactive in test [1]. The Potency entry in [2], in test [3], in test [4], in test [5], in test [6] and in test [7] was “inactive” throughout. Moreover, the Potency result in test [11] and in test [8] was “inactive” in each case.

As to `CC[C@H](c1ccc(O)cc1)[C@@H](CC)c1ccc(O)cc1`, in [1], the compound was classed as inactive. Also, the Potency result in [2], in [3] and in test [4] was “inactive” throughout. For the same compound, the Potency in test [7] is 3.35 µM (active).

With `O[C@@H](c1cc(C(F)(F)F)nc2c(C(F)(F)F)cccc12)[C@H]1CCCCN1`, the outcome in [1] was inactive. The Potency entry in test [3] was “inactive”.

Regarding `COc1cc([C@H]2Oc3cc([C@H]4Oc5cc(O)cc(O)c5C(=O)[C@@H]4O)ccc3O[C@@H]2CO)ccc1O`, in test [1], the call was inactive. Also, the Potency entry in [3], in test [4], in test [6], in test [7], in test [9] and in [8] was “inactive” throughout. Also, the Potency in test [11] was 33.5 µM (active).

On to `CC(C)CCCC(C)N` (stereo not given), for which the call in [1] was inactive. Moreover, the Potency result in [3], in test [12], in [4], in test [5], in test [6] and in [7] was “inactive” each time. Moreover, the Potency entry in test [10], in [11], in test [9] and in [8] was “inactive” in each case.

For `NCCNc1cccc2ccccc12`, in test [1], the compound was called inactive. Moreover, the Potency entry in test [3], in test [12], in [4], in [5], in test [6] and in test [7] was “inactive” throughout. In addition, the Potency result in test [10], in test [11] and in test [8] was “inactive” throughout.

On to `O=C1OC2(c3ccccc31)c1cc(Br)c(O)c(Br)c1Oc1c2cc(Br)c(O)c1Br`, for which, in [1], the compound was called inactive. Also, the Potency result in test [3], in test [12], in test [4], in test [5], in test [6] and in test [7] was “inactive” in each case. The Potency result in test [10], in test [9] and in test [8] was “inactive” each time.

As for `O=C(O)CCNC(=O)c1ccccc1`, the compound was called inactive in [1]. In addition, the Potency entry in test [3], in test [12], in test [4], in test [5], in [6] and in [7] was “inactive” throughout. Further, the Potency entry in test [10], in test [11] and in test [8] was “inactive” throughout.

On to `CCc1nn(CCCN2CCN(c3cccc(Cl)c3)CC2)c(=O)n1CCOc1ccccc1`, for which, in test [1], the outcome was inactive. Moreover, the Potency entry in test [3], in test [4], in test [5] and in [8] was “inactive” each time. Moreover, in test [12], the Potency is 10.3 µM (active).

Consider `O=S(=O)(O)c1ccc(O)cc1`, for which the compound was classed as inactive in test [1]. Further, the Potency result in test [3], in [12], in [4], in test [5], in test [6] and in test [7] was “inactive” throughout. Also, the Potency entry in test [10], in [11], in test [9] and in test [8] was “inactive” in each case.

For `C=C[C@H]1CN2CC[C@H]1C[C@H]2[C@H](O)c1ccnc2ccc(OC)cc12`, the result in [1] was inactive. Also, the Potency result in [3], in test [12], in test [4], in test [5], in test [6] and in [7] was “inactive” in each case. Besides, the Potency entry in [11], in test [9] and in [8] was “inactive” throughout.

Take `CC(=O)N[C@@H](CCC(=O)O)C(=O)O`: the result in [1] was inactive. Further, the Potency entry in test [3], in test [12], in [4], in test [5], in [6] and in [7] was “inactive” in each case. For the same compound, the Potency result in [10], in test [9] and in test [8] was “inactive” each time.

For the compound `O=C(O)c1ccc(S(=O)(=O)N(Cl)Cl)cc1`, the result in [1] was inactive. The Potency entry in test [3], in [12], in test [4], in test [5], in test [6] and in test [7] was “inactive” each time. The Potency result in [9] and in test [8] was “inactive” each time.
